Drawing on ChEMBL document CHEMBL1157539, “Thousands of chemical starting points for antimalarial lead identification” (Nature, 2010), this text covers Inhibition for 39 compounds.

The test system of one experiment is Plasmodium falciparum. The experiment in a line: GSK_TCMDC: Inhibition of Plasmodium falciparum 3D7 in whole red blood cells, using parasite LDH activity as an index of growth. Test compounds present at 2uM. The format is functional.
One may read the Inhibition as the drop in the measured response relative to a control, in per cent. Compound `COCCOc1cc(C)c(C2CCN(CCCCNC(=O)c3ccc(NC(=O)c4ccc(Cl)cc4)cc3)CC2)cc1C` returned an Inhibition of 88%.

The compound `NCC1CCCN1Cc1ccc(-c2cccc(-c3nc4cc(C(F)(F)F)ccc4[nH]3)c2)cc1.O=C(O)C(F)(F)F` (stereo not drawn) had an Inhibition of 99%.

`Cc1ccc(-c2csc(C)n2)c(C)c1`: the Inhibition worked out at 98%.

With `CC(CCNc1c2ccccc2nc2ccccc12)N1CCN(C)CC1.Cl` (stereo not drawn), the Inhibition is on record as 100%.

Compound `CC(C)(C)c1nn(-c2ccccc2)c2[nH]c(=O)c(CNCc3ccc4c(c3)OCO4)cc12` returned an Inhibition of 92%.

The compound `CCC(=O)Nc1cc(=O)[nH]c2nc(-c3ccc(Cl)cc3)nn12` registered an Inhibition of 84%.

Consider `Cc1cc(N(C)C)nc(Nc2ccc(NC(=O)c3cccc(F)c3)cc2)n1`, for which the Inhibition amounted to 100%.

`FC(F)(F)c1ccc2[nH]ccc(=NN=Cc3cccc(Cl)c3)c2c1`: the Inhibition is recorded as 97%.

Compound `Cc1ccc(C)c(S(=O)(=O)Nc2ccc(Br)cc2C(=O)Nc2cccc(C(F)(F)F)c2)c1` came in with an Inhibition of 81%.

As to `CC(=O)N(C)c1cccc(C(=O)Nc2ccc(-c3cccc(-c4nc5cccc(C)c5[nH]4)c3)cc2)c1`, the Inhibition turned out to be 97%.

In the case of `O=C(O)C(F)(F)F.OCCN1CCN(Cc2ccc(-c3ccc(-c4nc5cc(C(F)(F)F)ccc5[nH]4)s3)cc2)CC1`, the Inhibition came out at 100%.

Turning to `Clc1ccc(CNc2ccnc(NCCc3coc4ccccc34)n2)c(Cl)c1`, the Inhibition is on record as 86%.

`Cc1ccc(C)c2sc(N(CCCn3ccnc3)C(=O)c3ccco3)nc12.Cl` displayed an Inhibition of 96%.

For the compound `Oc1c(Cl)cc(Nc2nccc(Nc3ccc(Oc4ccccc4)cc3)n2)cc1Cl`, the Inhibition is reported as 99%.

`CCCCN1CCN(Cc2cccc(NC(=O)c3ccc(Cl)c(Cl)c3)c2)CC1.O=C(O)C(F)(F)F` displayed an Inhibition of 88%.

Turning to `CC(C)C[C@H](NC(=O)c1cc2ccccc2s1)C(=O)N[C@H]1CCN(Cc2ccc(I)c(OC3CCN(C)C3)c2)C1.O=C(O)C(F)(F)F` (stereo partly drawn), the Inhibition came to 100%.

On to `Cc1noc(C)c1-c1cccc(CNCc2ccc(-c3ccc(-c4nc5ccccc5[nH]4)s3)cc2)c1.O=C(O)C(F)(F)F`, for which the Inhibition was determined as 100%.

For `Cn1cnc(CCNC(=O)c2ccc(-c3ccc(-c4nc5cc(C(F)(F)F)ccc5[nH]4)s3)cc2)c1`, the Inhibition is given as 100%.

Take `COc1ccc(NC(=O)[C@H](CC(C)C)Nc2cc(C)nc(NCCOc3ccccc3)n2)cc1.O=C(O)C(F)(F)F`: the Inhibition was 100%.

Consider `Cc1ccc(Nc2nc(C)cc(N3CCN(CCc4ccccc4)CC3)n2)cc1`, for which the Inhibition is on record as 93%.

As for `Cc1cc(-c2ccc(CNCCc3cccs3)cc2)ccc1S(=O)(=O)NCc1ccccc1.O=C(O)C(F)(F)F`, the Inhibition is given as 94%.

As to `O=C(Nc1cccc(-c2cccc(-c3nc4cc(F)ccc4[nH]3)c2)c1)c1csnn1`, the Inhibition is given as 95%.

`CN1CCN(c2cc(-c3cccnc3)nc(-c3ccncc3)n2)CC1` had an Inhibition of 100%.

Turning to `Cc1nc(N)nc(N)c1OCc1ccc(Cl)c(Cl)c1.Cl`, the Inhibition worked out at 97%.

`Cc1cc(NC2CCN(CC3CCCCC3)C2)nc(Nc2ccc(Cl)cc2)n1` (stereo not drawn) had an Inhibition of 98%.

As for `CC(CN1CCN(C)CC1)C(=O)Nc1ccc(-c2ccc(-c3nc4cc(F)ccc4[nH]3)cc2)cc1` (stereo not drawn), the Inhibition was determined as 100%.

Consider `N#Cc1cccc(Nc2cc(C(F)(F)F)nc(Nc3ccccc3)n2)c1.O=C(O)C(F)(F)F`, for which the Inhibition is given as 92%.

The compound `O=C(Nc1cccc(-c2cccc(-c3nc4cc(C(F)(F)F)ccc4[nH]3)c2)c1)c1cccnc1Cl` displayed an Inhibition of 95%.

In turn, `COc1cc2nc(NCC3CCCO3)n3nc(-c4ccccc4)nc3c2cc1OC` (stereo not drawn) returned an Inhibition of 92%.

Compound `CC1(C)CCCN(c2ncc(-c3cccc(CNCc4ccccc4O)c3)cn2)C1` returned an Inhibition of 96%.

`O=C(Nc1ccc(N2CCC(Nc3ccccn3)CC2)cc1)c1cnc(Cl)c(Cl)c1.O=C(O)C(F)(F)F` had an Inhibition of 83%.

With `O=C(Nc1cccc(CN2CCCN(Cc3ccc4c(c3)OCO4)CC2)c1)c1ccc(Cl)c(Cl)c1.O=C(O)C(F)(F)F`, the Inhibition is 92%.

As to `CC(C)CNCc1ccc(-c2cccc(CN(CCN(C)C)C(=O)CCC3CCCC3)c2)cc1.O=C(O)C(F)(F)F`, the Inhibition is 100%.

Compound `CC1(CCCCN2CCC(Oc3ccc(F)cc3F)CC2)C(=O)Nc2ccccc21.Cl` (stereo not drawn) registered an Inhibition of 99%.

`O=C(Nc1cc(F)cc(F)c1)NC1CCN(CCCCCNC(=O)C2CC2c2ccc(Cl)c(Cl)c2)CC1` (stereo not drawn) returned an Inhibition of 100%.

`NC(=O)COc1c(C2CCN(CCN3CCC(CNC(=O)c4ccc(-c5ccc(C(F)(F)F)cc5)cc4)CC3)CC2)ccc2c1CCCC2` returned an Inhibition of 87%.

Regarding `Nc1cc(-c2cc3c(OCc4ccccc4)cccc3[nH]2)ccn1`, the Inhibition was found to be 85%.

With `CC(C)C[C@@H](/C=N/N1CCOC1=O)NC(=O)[C@H](CC(C)C)NC(=O)c1ccc(OCCN2CCOCC2)cc1`, the Inhibition worked out at 92%.

Compound `COc1ccc2nccc([C@@H](O)CN3CCC(NC(=O)/C=C/c4ccc5cc(C)[nH]c5c4)CC3)c2c1` came in with an Inhibition of 97%.

A further experiment relates to Plasmodium falciparum. The experiment in a line: GSK_TCMDC: Inhibition of Plasmodium falciparum Dd2 in whole red blood cells, using parasite LDH activity as an index of growth. Test compounds present at 2uM. The format is functional.
Compound `COCCOc1cc(C)c(C2CCN(CCCCNC(=O)c3ccc(NC(=O)c4ccc(Cl)cc4)cc3)CC2)cc1C` yielded an Inhibition of 30%.

In turn, `NCC1CCCN1Cc1ccc(-c2cccc(-c3nc4cc(C(F)(F)F)ccc4[nH]3)c2)cc1.O=C(O)C(F)(F)F` (stereo not drawn) registered an Inhibition of 97%.

Regarding `Cc1ccc(-c2csc(C)n2)c(C)c1`, the Inhibition is reported as 0%.

On to `CC(CCNc1c2ccccc2nc2ccccc12)N1CCN(C)CC1.Cl` (stereo not drawn), for which the Inhibition is 0%.

In turn, `CC(C)(C)c1nn(-c2ccccc2)c2[nH]c(=O)c(CNCc3ccc4c(c3)OCO4)cc12` registered an Inhibition of 32%.

`CCC(=O)Nc1cc(=O)[nH]c2nc(-c3ccc(Cl)cc3)nn12` returned an Inhibition of 62%.

The compound `Cc1cc(N(C)C)nc(Nc2ccc(NC(=O)c3cccc(F)c3)cc2)n1` showed an Inhibition of 62%.

`FC(F)(F)c1ccc2[nH]ccc(=NN=Cc3cccc(Cl)c3)c2c1`: the Inhibition worked out at 2%.

Compound `Cc1ccc(C)c(S(=O)(=O)Nc2ccc(Br)cc2C(=O)Nc2cccc(C(F)(F)F)c2)c1` returned an Inhibition of 98%.

Compound `CC(=O)N(C)c1cccc(C(=O)Nc2ccc(-c3cccc(-c4nc5cccc(C)c5[nH]4)c3)cc2)c1` registered an Inhibition of 68%.

`O=C(O)C(F)(F)F.OCCN1CCN(Cc2ccc(-c3ccc(-c4nc5cc(C(F)(F)F)ccc5[nH]4)s3)cc2)CC1`: the Inhibition came out at 99%.

`Clc1ccc(CNc2ccnc(NCCc3coc4ccccc34)n2)c(Cl)c1` had an Inhibition of 39%.

Compound `Cc1ccc(C)c2sc(N(CCCn3ccnc3)C(=O)c3ccco3)nc12.Cl` yielded an Inhibition of 63%.

`Oc1c(Cl)cc(Nc2nccc(Nc3ccc(Oc4ccccc4)cc3)n2)cc1Cl` displayed an Inhibition of 26%.

Regarding `CCCCN1CCN(Cc2cccc(NC(=O)c3ccc(Cl)c(Cl)c3)c2)CC1.O=C(O)C(F)(F)F`, the Inhibition is 24%.

On to `CC(C)C[C@H](NC(=O)c1cc2ccccc2s1)C(=O)N[C@H]1CCN(Cc2ccc(I)c(OC3CCN(C)C3)c2)C1.O=C(O)C(F)(F)F` (stereo partly drawn), for which the Inhibition came out at 95%.

The compound `Cc1noc(C)c1-c1cccc(CNCc2ccc(-c3ccc(-c4nc5ccccc5[nH]4)s3)cc2)c1.O=C(O)C(F)(F)F` came in with an Inhibition of 79%.

`Cn1cnc(CCNC(=O)c2ccc(-c3ccc(-c4nc5cc(C(F)(F)F)ccc5[nH]4)s3)cc2)c1` displayed an Inhibition of 99%.

Consider `COc1ccc(NC(=O)[C@H](CC(C)C)Nc2cc(C)nc(NCCOc3ccccc3)n2)cc1.O=C(O)C(F)(F)F`, for which the Inhibition amounted to 65%.

`Cc1ccc(Nc2nc(C)cc(N3CCN(CCc4ccccc4)CC3)n2)cc1`: the Inhibition turned out to be 6%.

Regarding `Cc1cc(-c2ccc(CNCCc3cccs3)cc2)ccc1S(=O)(=O)NCc1ccccc1.O=C(O)C(F)(F)F`, the Inhibition is recorded as 0%.

`O=C(Nc1cccc(-c2cccc(-c3nc4cc(F)ccc4[nH]3)c2)c1)c1csnn1` came in with an Inhibition of 29%.

In turn, `CN1CCN(c2cc(-c3cccnc3)nc(-c3ccncc3)n2)CC1` came in with an Inhibition of 89%.

As to `Cc1nc(N)nc(N)c1OCc1ccc(Cl)c(Cl)c1.Cl`, the Inhibition amounted to 5%.

`Cc1cc(NC2CCN(CC3CCCCC3)C2)nc(Nc2ccc(Cl)cc2)n1` (stereo not drawn) displayed an Inhibition of 83%.

On to `CC(CN1CCN(C)CC1)C(=O)Nc1ccc(-c2ccc(-c3nc4cc(F)ccc4[nH]3)cc2)cc1` (stereo not drawn), for which the Inhibition was 87%.

The compound `N#Cc1cccc(Nc2cc(C(F)(F)F)nc(Nc3ccccc3)n2)c1.O=C(O)C(F)(F)F` yielded an Inhibition of 17%.

Compound `O=C(Nc1cccc(-c2cccc(-c3nc4cc(C(F)(F)F)ccc4[nH]3)c2)c1)c1cccnc1Cl` gave an Inhibition of 58%.

The compound `COc1cc2nc(NCC3CCCO3)n3nc(-c4ccccc4)nc3c2cc1OC` (stereo not drawn) returned an Inhibition of 97%.

`CC1(C)CCCN(c2ncc(-c3cccc(CNCc4ccccc4O)c3)cn2)C1` displayed an Inhibition of 82%.

In turn, `O=C(Nc1ccc(N2CCC(Nc3ccccn3)CC2)cc1)c1cnc(Cl)c(Cl)c1.O=C(O)C(F)(F)F` had an Inhibition of 1%.

As for `O=C(Nc1cccc(CN2CCCN(Cc3ccc4c(c3)OCO4)CC2)c1)c1ccc(Cl)c(Cl)c1.O=C(O)C(F)(F)F`, the Inhibition is 10%.

The compound `CC(C)CNCc1ccc(-c2cccc(CN(CCN(C)C)C(=O)CCC3CCCC3)c2)cc1.O=C(O)C(F)(F)F` registered an Inhibition of 81%.

The compound `CC1(CCCCN2CCC(Oc3ccc(F)cc3F)CC2)C(=O)Nc2ccccc21.Cl` (stereo not drawn) had an Inhibition of 6%.

Compound `O=C(Nc1cc(F)cc(F)c1)NC1CCN(CCCCCNC(=O)C2CC2c2ccc(Cl)c(Cl)c2)CC1` (stereo not drawn) returned an Inhibition of 6%.

On to `NC(=O)COc1c(C2CCN(CCN3CCC(CNC(=O)c4ccc(-c5ccc(C(F)(F)F)cc5)cc4)CC3)CC2)ccc2c1CCCC2`, for which the Inhibition is 68%.

`Nc1cc(-c2cc3c(OCc4ccccc4)cccc3[nH]2)ccn1`: the Inhibition was determined as 15%.

The compound `CC(C)C[C@@H](/C=N/N1CCOC1=O)NC(=O)[C@H](CC(C)C)NC(=O)c1ccc(OCCN2CCOCC2)cc1` had an Inhibition of 87%.

For `COc1ccc2nccc([C@@H](O)CN3CCC(NC(=O)/C=C/c4ccc5cc(C)[nH]c5c4)CC3)c2c1`, the Inhibition was 93%.
